Assay results as given in the supplement of paper PMC12282887.
± gives the standard deviation of the averaged measurements.

Key:
Assay in all cases: promoter activity interaction Z-score (Lux/OD deviation from empty-vector control); higher = stronger promoter induction by the compound
[1] = system: E. coli BW25113 acrABp lux reporter
Procedure, shortened: (§1)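 At 37°C, E. coli BW25113 reporter cultures in 40 µl LB Lennox in 384-well plates were read for OD600 and luminescence every 30 min for 12 h. Windows were 0–8 h for wild type and 1–9 h for deletion strains, and wells under 10% of the median growth value were removed. The score is the Z-transformed residual of growth-normalised luminescence against a control fit.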

[2] = system: E. coli BW25113 micFp lux reporter
Procedure, shortened: as §1

[3] = system: E. coli BW25113 ompFp lux reporter
Procedure, shortened: as §1

[4] = system: E. coli BW25113 robp lux reporter
Procedure, shortened: as §1

[5] = system: E. coli BW25113 soxSp lux reporter
Procedure, shortened: as §1

[6] = system: E. coli BW25113 tolCp lux reporter
Procedure, shortened: as §1

[7] = 0.53 µg/ml, genetic background: wild type
[8] = 0.53 µg/ml, genetic background: ΔmarA
[9] = 0.53 µg/ml, genetic background: Δrob
[10] = 0.53 µg/ml, genetic background: ΔsoxS
[11] = 1.1 µg/ml, genetic background: wild type
[12] = 1.1 µg/ml, genetic background: ΔmarA
[13] = 1.1 µg/ml, genetic background: Δrob
[14] = 1.1 µg/ml, genetic background: ΔsoxS
[15] = 2.1 µg/ml, genetic background: wild type
[16] = 2.1 µg/ml, genetic background: ΔmarA
[17] = 2.1 µg/ml, genetic background: Δrob
[18] = 2.1 µg/ml, genetic background: ΔsoxS
[19] = 4.2 µg/ml, genetic background: wild type
[20] = 4.2 µg/ml, genetic background: ΔmarA
[21] = 4.2 µg/ml, genetic background: Δrob
[22] = 4.2 µg/ml, genetic background: ΔsoxS

## Cc1onc(-c2ccccc2)c1C(=O)N[C@@H]1C(=O)N2[C@@H]1SC(C)(C)[C@@H]2C(=O)O [Oxacillin]
[1]; [7]
  promoter activity interaction Z-score: 0.053 ± 0.18
[1]; [8]
  promoter activity interaction Z-score: -0.268 ± 0.44
[1]; [9]
  promoter activity interaction Z-score: -0.0793 ± 0.23
[1]; [10]
  promoter activity interaction Z-score: -0.33 ± 0.59
[1]; [11]
  promoter activity interaction Z-score: 0.196 ± 0.12
[1]; [12]
  promoter activity interaction Z-score: 1.12 ± 0.86
[1]; [13]
  promoter activity interaction Z-score: 0.498 ± 0.18
[1]; [14]
  promoter activity interaction Z-score: -0.172 ± 0.078
[1]; [15]
  promoter activity interaction Z-score: 0.0571 ± 0.33
[1]; [16]
  promoter activity interaction Z-score: 0.268 ± 0.39
[1]; [17]
  promoter activity interaction Z-score: -0.074 ± 0.13
[1]; [18]
  promoter activity interaction Z-score: 0.181 ± 0.15
[1]; [19]
  promoter activity interaction Z-score: 0.273 ± 0.22
[1]; [20]
  promoter activity interaction Z-score: 0.585 ± 0.21
[1]; [21]
  promoter activity interaction Z-score: 0.529 ± 0.22
[1]; [22]
  promoter activity interaction Z-score: 0.643 ± 0.31
[2]; [7]
  promoter activity interaction Z-score: -0.0698 ± 0.15
[2]; [8]
  promoter activity interaction Z-score: -0.00609 ± 0.034
[2]; [9]
  promoter activity interaction Z-score: 0.0977 ± 0.018
[2]; [10]
  promoter activity interaction Z-score: -0.311 ± 0.1
[2]; [11]
  promoter activity interaction Z-score: 0.087 ± 0.12
[2]; [12]
  promoter activity interaction Z-score: 0.0472 ± 0.028
[2]; [13]
  promoter activity interaction Z-score: -0.0746 ± 0.027
[2]; [14]
  promoter activity interaction Z-score: -0.46 ± 0.051
[2]; [15]
  promoter activity interaction Z-score: -0.222 ± 0.18
[2]; [16]
  promoter activity interaction Z-score: -0.0625 ± 0.059
[2]; [17]
  promoter activity interaction Z-score: -0.00193 ± 0.23
[2]; [18]
  promoter activity interaction Z-score: -0.245 ± 0.077
[2]; [19]
  promoter activity interaction Z-score: -0.192 ± 0.041
[2]; [20]
  promoter activity interaction Z-score: -0.163 ± 0.035
[2]; [21]
  promoter activity interaction Z-score: -0.112 ± 0.052
[2]; [22]
  promoter activity interaction Z-score: -0.2749 ± 0.002
[3]; [7]
  promoter activity interaction Z-score: 0.23 ± 0.46
[3]; [8]
  promoter activity interaction Z-score: -0.204 ± 0.21
[3]; [9]
  promoter activity interaction Z-score: 0.703 ± 0.91
[3]; [10]
  promoter activity interaction Z-score: 0.0892 ± 0.53
[3]; [11]
  promoter activity interaction Z-score: 0.678 ± 0.061
[3]; [12]
  promoter activity interaction Z-score: 0.797 ± 0.28
[3]; [13]
  promoter activity interaction Z-score: 1.14 ± 0.72
[3]; [14]
  promoter activity interaction Z-score: -0.107 ± 0.53
[3]; [15]
  promoter activity interaction Z-score: 0.461 ± 0.27
[3]; [16]
  promoter activity interaction Z-score: 0.0383 ± 0.29
[3]; [17]
  promoter activity interaction Z-score: 0.0292 ± 0.36
[3]; [18]
  promoter activity interaction Z-score: 0.0474 ± 0.046
[3]; [19]
  promoter activity interaction Z-score: 1.42 ± 0.14
[3]; [20]
  promoter activity interaction Z-score: 1.05 ± 0.48
[3]; [21]
  promoter activity interaction Z-score: 0.898 ± 0.69
[3]; [22]
  promoter activity interaction Z-score: 0.846 ± 0.19
[4]; [7]
  promoter activity interaction Z-score: 0.088 ± 0.58
[4]; [8]
  promoter activity interaction Z-score: -0.319 ± 0.36
[4]; [9]
  promoter activity interaction Z-score: 0.652 ± 0.036
[4]; [10]
  promoter activity interaction Z-score: 0.106 ± 0.47
[4]; [11]
  promoter activity interaction Z-score: 0.612 ± 0.26
[4]; [12]
  promoter activity interaction Z-score: 0.925 ± 0.46
[4]; [13]
  promoter activity interaction Z-score: 0.609 ± 0.17
[4]; [14]
  promoter activity interaction Z-score: 0.778 ± 0.55
[4]; [15]
  promoter activity interaction Z-score: 0.467 ± 0.023
[4]; [16]
  promoter activity interaction Z-score: -0.206 ± 0.25
[4]; [17]
  promoter activity interaction Z-score: 0.275 ± 0.38
[4]; [18]
  promoter activity interaction Z-score: 0.757 ± 0.4
[4]; [19]
  promoter activity interaction Z-score: 0.385 ± 0.34
[4]; [20]
  promoter activity interaction Z-score: 1.01 ± 0.081
[4]; [21]
  promoter activity interaction Z-score: 0.222 ± 0.11
[4]; [22]
  promoter activity interaction Z-score: 1.08 ± 0.62
[5]; [7]
  promoter activity interaction Z-score: -0.0338 ± 0.24
[5]; [8]
  promoter activity interaction Z-score: -0.139 ± 0.028
[5]; [9]
  promoter activity interaction Z-score: -0.137 ± 0.026
[5]; [10]
  promoter activity interaction Z-score: 0.0469 ± 0.46
[5]; [11]
  promoter activity interaction Z-score: 0.0426 ± 0.12
[5]; [12]
  promoter activity interaction Z-score: 0.0745 ± 0.03
[5]; [13]
  promoter activity interaction Z-score: -0.157 ± 0.17
[5]; [14]
  promoter activity interaction Z-score: -0.0373 ± 0.73
[5]; [15]
  promoter activity interaction Z-score: 0.0115 ± 0.12
[5]; [16]
  promoter activity interaction Z-score: -0.148 ± 0.13
[5]; [17]
  promoter activity interaction Z-score: -0.0916 ± 0.13
[5]; [18]
  promoter activity interaction Z-score: 0.0598 ± 0.27
[5]; [19]
  promoter activity interaction Z-score: -0.0461 ± 0.098
[5]; [20]
  promoter activity interaction Z-score: -0.0772 ± 0.096
[5]; [21]
  promoter activity interaction Z-score: -0.0369 ± 0.08
[5]; [22]
  promoter activity interaction Z-score: 0.0279 ± 0.51
[6]; [7]
  promoter activity interaction Z-score: -0.367 ± 0.24
[6]; [8]
  promoter activity interaction Z-score: -0.79 ± 0.24
[6]; [9]
  promoter activity interaction Z-score: -0.414 ± 0.28
[6]; [10]
  promoter activity interaction Z-score: -0.864 ± 0.42
[6]; [11]
  promoter activity interaction Z-score: 0.453 ± 0.31
[6]; [12]
  promoter activity interaction Z-score: 0.956 ± 0.37
[6]; [13]
  promoter activity interaction Z-score: 0.349 ± 0.2
[6]; [14]
  promoter activity interaction Z-score: -0.174 ± 0.0082
[6]; [15]
  promoter activity interaction Z-score: -0.798 ± 0.98
[6]; [16]
  promoter activity interaction Z-score: -0.615 ± 0.57
[6]; [17]
  promoter activity interaction Z-score: -0.016 ± 0.46
[6]; [18]
  promoter activity interaction Z-score: -0.0987 ± 0.39
[6]; [19]
  promoter activity interaction Z-score: -0.558 ± 0.11
[6]; [20]
  promoter activity interaction Z-score: -0.589 ± 0.39
[6]; [21]
  promoter activity interaction Z-score: -0.155 ± 0.7
[6]; [22]
  promoter activity interaction Z-score: -0.224 ± 1.2
